PubChem BioAssay (NCATS)
Records with an inconclusive call do not appear. Where a call stands in place of a potency, no number is given. Calls of active or inactive are those of the source. The call rests on the fitted dose curve; in most records, active means well fitted inhibition curve with a large enough effect; inconclusive means small, poorly fitted or top-dose-only effect; inactive means no such curve, though single readings can be large or run the other way. Where a SMILES comes first, the peptide text is derived from it. The star is where a group is joined. AFC = O=c1cc(C(F)(F)F)c2ccc(N*)cc2o1

Legend:
[1] = system: Zika virus NS2B-NS3 protease (unlinked complex); test: Primary screen GU Rhodamine qHTS for Zika virus inhibitors: Unlinked NS2B-NS3 protease assay (AID 1347159); further: nearly all actives have a fitted effect of over 60% in size
Outline: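 A qHTS format was used, with compound concentrations ranging up to 114 microM. Each compound was preincubated with 25 nM NS2B-NS3 protease, and the substrate was then added at 1.5 microM. Curves were fitted with a 4-parameter Hill model.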

[2] = system: Zika virus NS2B-NS3 protease (linked construct); test: Primary screen NINDS Rhodamine qHTS for Zika virus inhibitors (AID 1347160); further: nearly all actives have a fitted effect of over 55% in size
Outline: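 Kinetic fluorescence (Ex 480 nm, Em 540 nm) over 15 min with 1.5 microM Rhodamine110 peptide and 25 nM linked protease.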
Potency means the concentration at half of the fitted maximal effect.

| SMILES | Potency [1] | Potency [2] |
| --- | --- | --- |
| CC(C)=CCCC1(C)Oc2cc3c(c4c2C2C(O4)C(C)(O)CCC21)CN(C(CCC(=O)O)C(=O)O)C3=O (stereo not given) | inactive | inactive |
| O=C1[C@H](O[C@@H]2O[C@H](CO)[C@@H](O)[C@H](O)[C@H]2O)Oc2ccccc2N1O | inactive | inactive |
| O=S(=O)(NC1CCNCC1)c1cc(S(=O)(=O)c2ccccc2)ccc1C(F)(F)F | inactive | inactive |
| C/C=C1/[C@H](O[C@@H]2O[C@H](CO)[C@@H](O)[C@H](O)[C@H]2O)OC=C(C(=O)OC)[C@H]1CC(=O)O[C@@H]1O[C@H](CO)[C@@H](O)[C@H](O)[C@H]1O | inactive | inactive |
| CCN[C@@H]1C[C@H](N)[C@@H](O[C@H]2OC(CN)=CC[C@H]2N)[C@H](O)[C@H]1O[C@H]1OC[C@](C)(O)[C@H](NC)[C@H]1O | inactive | inactive |
| Clc1ccc(CN[C@H]2CCN(c3ncc(Br)cn3)C2)c(Cl)c1 | inactive | inactive |
| C=C1C[C@]23C[C@H]1CC[C@H]2[C@@]12C=C[C@H](O)[C@@](C)(C(=O)O1)[C@H]2[C@@H]3C(=O)O | inactive | inactive |
| CC(=O)OC[C@@]12[C@H](O)C[C@]3(C)C(=CCC4[C@@]5(C)CC[C@H](O[C@@H]6O[C@H](C(=O)O)[C@@H](O[C@@H]7O[C@H](CO)[C@@H](O)[C@H](O)[C@H]7O)[C@H](O)[C@H]6O[C@@H]6O[C@H](CO)[C@@H](O)[C@H](O)[C@H]6O)[C@](C)(CO)C5CC[C@]43C)[C@@H]1CC(C)(C)[C@@H](OC(C)=O)[C@@H]2O (stereo not given in full) | inactive | inactive |
| O=C(COc1ccc(Cl)cc1)NC1CCC(NC(=O)COc2ccc(Cl)cc2)CC1 (stereo not given) | inactive | inactive |
| C=C(C)C(=O)O[C@H]1C[C@@](C)(OC(C)=O)[C@@]2(O)CC[C@@](C)(O)[C@H](OC(C)=O)[C@@]23OC(=O)C(COC)=C13 | inactive | inactive |
| CC(C)(OC1OC(CO)C(O)C(O)C1O)C1CCC(O)(CO)C2CC(O)C(C)(O)C2C1 (stereo not given) | inactive | inactive |
| CC1(C)CC(=O)N(CCCCN2CCN(c3ncccn3)CC2)C(=O)C1 | inactive | inactive |
| Cc1cc(N2CCCCC2)nc2ccccc12 | inactive | inactive |
| COc1cc(/C=C/C(=O)O[C@H]2[C@H](O)[C@@H](CO)O[C@@]2(CO)O[C@H]2O[C@H](COC(=O)c3ccc(O)cc3)[C@@H](O)[C@H](O)[C@H]2O)cc(OC)c1OC | inactive | inactive |
| CC1=CC(=O)C[C@H]2[C@@H]1CC[C@@H](C)[C@]21CO[C@H](c2ccoc2)C1=O | inactive | inactive |
| CCn1nnnc1NCc1ccc(C(C)C)cc1 | inactive | inactive |
| CC1CCC2C(C)(C)CC(C)(CO)C2(O)C1C(=O)O (stereo not given) | inactive | inactive |
| CC(=O)OC1C(O)C(C)=C(CCC(C)CC(=O)O)C2(C)CCCC(C)(C)C12 (stereo not given) | inactive | inactive |
| C=C1[C@H]2[C@H](O[C@@H]3O[C@H](COC(=O)/C=C/c4cc(OC)c(O)c(OC)c4)[C@@H](O)[C@H](O)[C@H]3O)OC=C(C(=O)O)[C@H]2C[C@@H]1O | inactive | inactive |
| C[C@@H]1C(=O)O[C@H]2CC34[C@H]5C[C@@H](C(C)(C)C)C36[C@@H](OC(=O)[C@@H]6O)O[C@@]4(C(=O)O5)[C@]21O (stereo not given in full) | inactive | inactive |
| CC(C)C(=O)O[C@@H]1[C@@H](O)[C@@H](O[C@H]2O[C@H](CO)[C@@H](O)[C@H](O)[C@H]2O)O[C@H](CO)[C@H]1O | inactive | inactive |
| COc1cc(C)c(C(=O)O[C@H]2[C@@H](O)[C@H](n3ccc(=O)[nH]c3=O)O[C@@H]2CO)c(OC)c1 | inactive | inactive |

| SMILES | Potency [1] | Potency [2] |
| --- | --- | --- |
| O=C(O)C[C@@H](NC(=O)c1cc(-c2ccc(-c3ccncc3)cc2)cs1)c1ccccc1 | 15.8 µM (active) | 20 µM (active) |
| CC(C#N)C(C)O[C@@H]1O[C@H](CO)[C@@H](O)[C@H](O)[C@H]1O (stereo not given in full) | inactive | inactive |
| CCOc1nc2cccc(C(=O)O)c2n1Cc1ccc(-c2ccccc2-c2noc(=O)[nH]2)cc1 | inactive | inactive |
| Cc1nnc(C(C)C)n1C1CC2CCC(C1)N2CCC(NC(=O)C1CCC(F)(F)CC1)c1ccccc1 (stereo not given) | inactive | inactive |
| C[C@@H]1C/C=C/C=C\C=C\C=C\[C@H](O[C@@H]2O[C@H](C)[C@@H](O)[C@H](N)[C@@H]2O)C[C@@H]2O[C@](O)(C[C@@H](O)C[C@H]3O[C@@H]3/C=C/C(=O)O1)C[C@H](O)[C@H]2C(=O)O | inactive | inactive |
| CC1CCC(=O)CC(O)C(O)CC(=O)O1 (stereo not given) | inactive | inactive |
| CC1(CO)CC[C@]2(C(=O)O[C@@H]3O[C@H](CO)[C@@H](O)[C@H](O)[C@H]3O)CC[C@]3(C)C(=CCC4[C@@]5(C)C[C@H](O)[C@H](O[C@@H]6OC[C@@H](O)[C@H](O)[C@H]6O)[C@@](C)(CO)C5CC[C@]43C)C2C1 (stereo not given in full) | inactive | inactive |
| CC1=C2[C@@H]([C@H](C)CC[C@H]2/C=C(\C)C(=O)O)[C@H](O)C1 | inactive | inactive |
| CC1CC(O)CC(C)(C)C1(O)CCO (stereo not given) | inactive | inactive |
| CN1C(=O)c2ccccc2-n2c(nc3ccccc3c2=O)[C@@]12O[C@H]2c1ccccc1 | inactive | inactive |
| CC1(CO)CC2C(O)C(=O)C3(CO)CC3(C)C2C1 (stereo not given) | inactive | inactive |
| CC1CCC2(C(=O)OC3OC(CO)C(O)C(O)C3O)CCC3(C)C(=CCC4C5(C)CC(O)C(O)C(C)(C(=O)O)C5CCC43C)C2C1(C)O (stereo not given) | inactive | inactive |
| CC(=O)O[C@@]1(C)C[C@@H](O)[C@]2(O)C=CO[C@@H](O[C@@H]3O[C@H](CO)[C@@H](O)[C@H](O)[C@H]3O)[C@@H]21 | inactive | inactive |
| CC1CCC2C(C)(C)C(O)CCC2(C)C12Cc1c(O)cc3c(c1O2)C(N)=NC3 (stereo not given) | inactive | inactive |
| CC(=O)N[C@@H](CC(C)C)C(=O)N[C@@H](CCC(=O)O)C(=O)N[C@@H](CCC(=O)O)C(=O)N[C@@H](CC(=O)O)C(=O)Nc1ccc2c(C(F)(F)F)cc(=O)oc2c1 (Ac-LEED-{AFC}) | inactive | inactive |
| COc1c(C(CC(C)C)OC(C)=O)ccc(Oc2c(O)cc(C)cc2/C=C/C(C)=O)c1C(=O)O (stereo not given) | 7.08 µM (active) | 11.2 µM (active) |
| O=C(c1ccc(F)cc1)C1CCN(CCn2c(=O)nc3n(c2=O)CCCC3)CC1 | inactive | inactive |
| CC1(CCC(=O)O)C(=O)C=CC23CC4CC(OC4(C)C2O)C13 (stereo not given) | inactive | inactive |
| O=C(c1ccccn1)c1cnn2c(-c3ccncc3)ccnc12 | inactive | inactive |
| Nc1nonc1C(=Nc1ccc(F)c(Cl)c1)NO | inactive | inactive |
| CC(C)(O)C1=CCC23COC(C2)C(O)(C(=O)O)CCC13 (stereo not given) | inactive | inactive |
| Nc1c(Br)cc(Br)cc1CNC1CCC(O)CC1 (stereo not given) | inactive | inactive |

| SMILES | Potency [1] | Potency [2] |
| --- | --- | --- |
| CNC(=O)c1ccc(Nc2ncc(C(F)(F)F)c(NCc3nccnc3N(C)S(C)(=O)=O)n2)cc1 | inactive | inactive |
| CC(/C=C/C1(O)C(C)CC(O)CC1(C)C)OC1OC(CO)C(O)C(O)C1O (stereo not given) | inactive | inactive |
| C/C=C1\[C@H](O[C@@H]2O[C@H](CO)[C@@H](O)[C@H](O)[C@H]2O)OC=C(C(=O)OC)[C@H]1CC(=O)OC | inactive | inactive |
| OCC1OC(Oc2cc(O)c3c(c2)OC(c2ccc(O)cc2)C(O)C3)C(O)C1O (stereo not given) | inactive | inactive |
| COc1cccc2c1CCC[C@H]2CN(C)CCc1ccc2ccoc2c1 | inactive | inactive |
| N#Cc1ccc2[nH]c(O)c(-c3ccc(CN4CCOCC4)cn3)c2c1 | inactive | inactive |
| Nc1ccn([C@@H]2C(F)=C(CO)[C@@H](O)[C@H]2O)c(=O)n1 | inactive | inactive |
| COc1ncc(-c2ccc3c(Nc4cc(Oc5cc(F)cc(F)c5)cc(C(=O)O)c4)c(S(=O)(=O)NC4CC4)cnc3c2)c(OC)n1 | 8.91 µM (active) | 14.1 µM (active) |
| O=C(O)Cc1nn(Cc2nc3cc(C(F)(F)F)ccc3s2)c(=O)c2nccnc12 | inactive | inactive |
| Cn1c(=O)cc(N2CCCC(N)C2)n(Cc2ccccc2C#N)c1=O (stereo not given) | inactive | inactive |
| CC1=CC[C@]2(C(=O)O[C@@H]3O[C@H](CO[C@@H]4O[C@H](CO)[C@@H](O[C@@H]5O[C@@H](C)[C@H](O)[C@@H](O)[C@H]5O)[C@H](O)[C@H]4O)[C@@H](O)[C@H](O)[C@H]3O)CC[C@]3(C)C(CCC4[C@@]5(C)C[C@@H](O)[C@H](O)[C@@](C)(CO)C5CC[C@]43C)C2C1C (stereo not given in full) | inactive | inactive |
| CN(NC(=O)CC(=O)NN(C)C(=S)c1ccccc1)C(=S)c1ccccc1 | inactive | inactive |
| Oc1ccc([C@H]2COc3cc(O)ccc3C2)cc1 | inactive | inactive |
| Cc1cc(O)cc(Oc2cc(C)c(C(=O)O)c(O)c2)c1 | 14.1 µM (active) | 17.8 µM (active) |
| COc1cc(C(C)=O)ccc1O[C@@H]1O[C@H](CO[C@@H]2O[C@@H](C)[C@H](O)[C@@H](O)[C@H]2O)[C@@H](O)[C@H](O)[C@H]1O | inactive | inactive |
| Cn1ccnc1CCOC(c1cc2nccc(C(=O)O)c2[nH]1)c1ccccc1Cl (stereo not given) | inactive | inactive |
| CC1NC(=O)C(Cc2c[nH]c3ccccc23)NC1=O (stereo not given) | inactive | inactive |
| C1CCN2CC3C[C@@H](CN4CCCC[C@@H]34)[C@H]2C1 | inactive | inactive |
| CO[C@@]12CC3[C@@H]([C@@H](O)[C@@H](OC(C)=O)C4[C@](C)(COC(C)=O)CCC[C@]34C)[C@@H](C)C1=CC(=O)O2 (stereo not given in full) | inactive | inactive |
| C=C(C)C1CC2(CO)C(=CC1=O)CCC(O)C2C (stereo not given) | inactive | inactive |
| CC(C)(O)c1ccc2c(c1)C(O)CC1C(C)(C(=O)O)CCCC21C (stereo not given) | inactive | inactive |
